Hits are enriched below; roughly 3.5% of the tested compounds scored in any of these assays.
Pf apPOL block – Pf-apPOL DNA polymerase inhibition; Recombinant Pf-apPOL, molecular beacon fluorescence, 1.5 h; inhibition, % at 10 µM; actives 0.25% (n = 210,000); AID 1794808
mHTT-CaM PPI inh – disrupts binding of mutant huntingtin to calmodulin. P42858. AlphaScreen His-mHTT/GST-CaM binding, luminescence. inhibition, % at 15 µM. actives 3.6% (n = 190,000)
Target sequence (P42858 whole entry, looked up, change not shown): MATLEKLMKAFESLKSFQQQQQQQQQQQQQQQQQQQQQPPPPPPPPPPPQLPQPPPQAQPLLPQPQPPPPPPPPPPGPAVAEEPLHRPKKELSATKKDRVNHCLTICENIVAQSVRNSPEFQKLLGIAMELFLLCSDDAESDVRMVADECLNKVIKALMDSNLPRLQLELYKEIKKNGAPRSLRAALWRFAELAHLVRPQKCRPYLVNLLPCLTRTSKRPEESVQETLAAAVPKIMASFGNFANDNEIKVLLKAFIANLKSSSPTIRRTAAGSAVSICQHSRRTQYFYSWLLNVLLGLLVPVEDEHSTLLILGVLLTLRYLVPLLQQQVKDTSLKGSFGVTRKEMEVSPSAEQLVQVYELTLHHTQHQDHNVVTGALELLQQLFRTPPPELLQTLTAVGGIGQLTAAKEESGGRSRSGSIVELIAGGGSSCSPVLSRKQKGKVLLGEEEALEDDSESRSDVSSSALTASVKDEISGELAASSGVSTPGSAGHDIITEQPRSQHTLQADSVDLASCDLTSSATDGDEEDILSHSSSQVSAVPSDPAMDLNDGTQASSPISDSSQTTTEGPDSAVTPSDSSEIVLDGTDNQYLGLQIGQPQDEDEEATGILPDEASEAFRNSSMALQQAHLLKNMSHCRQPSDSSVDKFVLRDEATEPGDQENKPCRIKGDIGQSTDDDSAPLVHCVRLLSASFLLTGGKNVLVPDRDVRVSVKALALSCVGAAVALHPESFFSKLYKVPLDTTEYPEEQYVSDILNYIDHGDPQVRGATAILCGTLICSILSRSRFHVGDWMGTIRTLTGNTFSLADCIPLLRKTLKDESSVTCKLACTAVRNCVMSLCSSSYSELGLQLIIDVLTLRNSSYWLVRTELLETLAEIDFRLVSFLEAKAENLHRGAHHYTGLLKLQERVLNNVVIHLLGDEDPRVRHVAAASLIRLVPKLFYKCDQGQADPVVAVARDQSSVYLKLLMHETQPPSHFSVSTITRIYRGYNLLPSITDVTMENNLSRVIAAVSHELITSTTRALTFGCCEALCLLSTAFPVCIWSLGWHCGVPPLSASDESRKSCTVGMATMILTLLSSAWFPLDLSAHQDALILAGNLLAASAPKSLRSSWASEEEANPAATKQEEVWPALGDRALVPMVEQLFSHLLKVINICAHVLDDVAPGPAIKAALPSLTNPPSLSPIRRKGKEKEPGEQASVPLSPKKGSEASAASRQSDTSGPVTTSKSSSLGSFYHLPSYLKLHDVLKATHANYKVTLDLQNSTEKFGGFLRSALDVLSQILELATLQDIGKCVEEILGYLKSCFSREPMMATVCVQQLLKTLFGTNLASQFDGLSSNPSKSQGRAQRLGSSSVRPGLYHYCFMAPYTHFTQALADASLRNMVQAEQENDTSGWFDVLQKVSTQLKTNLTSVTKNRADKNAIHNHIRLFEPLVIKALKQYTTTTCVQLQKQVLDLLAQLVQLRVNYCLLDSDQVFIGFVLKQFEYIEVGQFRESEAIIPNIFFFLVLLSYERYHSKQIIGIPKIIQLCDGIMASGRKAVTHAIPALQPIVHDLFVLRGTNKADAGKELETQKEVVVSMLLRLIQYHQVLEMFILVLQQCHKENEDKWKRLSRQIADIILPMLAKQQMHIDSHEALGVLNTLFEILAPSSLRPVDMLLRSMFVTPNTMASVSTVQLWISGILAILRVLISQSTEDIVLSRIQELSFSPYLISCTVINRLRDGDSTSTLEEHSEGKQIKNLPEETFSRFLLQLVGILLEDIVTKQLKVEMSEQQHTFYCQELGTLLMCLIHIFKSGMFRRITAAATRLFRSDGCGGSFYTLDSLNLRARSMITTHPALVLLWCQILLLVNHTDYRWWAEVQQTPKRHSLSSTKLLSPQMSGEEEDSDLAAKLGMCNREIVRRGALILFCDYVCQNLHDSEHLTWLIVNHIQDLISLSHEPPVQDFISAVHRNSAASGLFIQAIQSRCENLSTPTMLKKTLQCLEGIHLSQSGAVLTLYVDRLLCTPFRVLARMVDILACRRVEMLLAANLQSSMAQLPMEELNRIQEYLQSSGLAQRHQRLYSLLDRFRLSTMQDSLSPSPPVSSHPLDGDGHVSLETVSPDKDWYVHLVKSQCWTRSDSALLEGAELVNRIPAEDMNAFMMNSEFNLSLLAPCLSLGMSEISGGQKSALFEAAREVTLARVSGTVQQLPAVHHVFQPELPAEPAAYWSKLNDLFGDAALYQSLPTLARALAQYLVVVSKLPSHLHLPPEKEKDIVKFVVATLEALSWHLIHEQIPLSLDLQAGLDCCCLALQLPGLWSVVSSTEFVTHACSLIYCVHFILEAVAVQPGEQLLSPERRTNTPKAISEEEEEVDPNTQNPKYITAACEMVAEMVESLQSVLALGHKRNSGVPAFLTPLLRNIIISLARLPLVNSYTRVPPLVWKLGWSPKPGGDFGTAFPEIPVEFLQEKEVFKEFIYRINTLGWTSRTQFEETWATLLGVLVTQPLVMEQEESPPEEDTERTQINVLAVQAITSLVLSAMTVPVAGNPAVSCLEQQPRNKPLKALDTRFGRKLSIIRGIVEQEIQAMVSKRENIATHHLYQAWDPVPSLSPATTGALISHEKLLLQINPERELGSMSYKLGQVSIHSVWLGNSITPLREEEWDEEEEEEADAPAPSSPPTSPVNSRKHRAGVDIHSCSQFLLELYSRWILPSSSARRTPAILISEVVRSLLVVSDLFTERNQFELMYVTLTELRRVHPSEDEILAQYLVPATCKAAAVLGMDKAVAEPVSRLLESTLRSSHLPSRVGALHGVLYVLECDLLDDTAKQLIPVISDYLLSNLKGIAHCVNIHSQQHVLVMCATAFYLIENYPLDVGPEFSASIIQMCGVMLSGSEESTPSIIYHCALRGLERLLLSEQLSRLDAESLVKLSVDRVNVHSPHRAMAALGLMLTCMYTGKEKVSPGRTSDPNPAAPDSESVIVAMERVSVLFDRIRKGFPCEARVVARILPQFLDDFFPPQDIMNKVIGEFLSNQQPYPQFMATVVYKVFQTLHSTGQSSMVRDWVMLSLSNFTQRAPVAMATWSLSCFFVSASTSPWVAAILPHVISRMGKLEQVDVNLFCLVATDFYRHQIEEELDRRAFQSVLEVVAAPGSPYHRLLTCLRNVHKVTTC
Each line names hits and unclear results; the compound was inactive in the other large screens. No stated cut-off is given here; in the data, active means inhibition above about 50%; inactive means the rest.

N#CC1=C(N)OC(c2ccccc2)=C(Sc2ccc([N+](=O)[O-])cc2)C1c1cccnc1 (centres undefined)	none
O=C(CC12CC3CC(CC(C3)C1)C2)Nc1noc2ncccc12	none
O=C1OCCN1C(=O)[C@H]1[C@H](c2ccc(Cl)cc2)C(c2cccc(Cl)c2)=NN1c1ccccc1	none
Cc1ccc(N2C(=O)C3C4C=CC(C5CC45)C3C2=O)cc1Cl (centres undefined)	none
CCOC(=O)CSc1nnc(-c2ccc([N+](=O)[O-])o2)o1	none (no result: mHTT-CaM PPI inh)
O=[N+]([O-])c1cccc(S(=O)(=O)C=C(Cl)Cl)c1	mHTT-CaM PPI inh 63 (no result: Pf apPOL block)
CCc1n[nH]c(CC)c1NC(=O)c1c(F)cccc1F	none
CN1CCN(C(=O)c2ccc(SCc3cccnc3)c([N+](=O)[O-])c2)CC1	none
O=C(c1cccs1)N1CCCC(c2ccnc(-c3ccccc3)n2)C1 (centres undefined)	mHTT-CaM PPI inh 95
CCOc1ccc(NC2=CC(=NS(=O)(=O)c3ccc(F)cc3)c3ccccc3C2=O)cc1	mHTT-CaM PPI inh 67.0
Cc1cc(C)cc(N(CC(=O)Nc2ccc(F)c(Cl)c2)S(C)(=O)=O)c1	mHTT-CaM PPI inh 56.4
O=C1NC2(CCN(Cc3ccc(F)cc3)CC2)N=C1c1cccc(F)c1	none
Cn1c(=O)c(N2CCN(C(=O)c3ccc(F)cc3Cl)CC2)nc2ccccc21	none
O=C(NCc1ccc(Cl)cc1)c1ccc(N2CC3CC(C2)c2cccc(=O)n2C3)c([N+](=O)[O-])c1 (centres undefined)	mHTT-CaM PPI inh 59.0
CCOc1cc2c(c([N+](=O)[O-])c1)NC(c1cccc([N+](=O)[O-])c1)C1CC=CC21 (centres undefined)	none
COc1ccc(NC(=O)C[C@H]2C(=O)N(c3ccccc3)C[C@@H]2Cc2ccccc2)cc1	none
CN(CCCNC(=O)C1CCCN(c2ccc(N3CCOCC3)nn2)C1)c1ccccc1 (centres undefined)	mHTT-CaM PPI inh 54.7
CC1CCCN(Cc2c(O)ccc3c2OC(=Cc2ccncc2)C3=O)C1 (centres undefined)	none
CC(C)(C)c1ccc(C2=NC(C)(C)N(CC(=O)Nc3ccc(F)cc3)C2=O)cc1	none
COc1ccc(NC(=O)C2CCN(c3cc(N4CCCC4)ncn3)CC2)cc1OC	none
CCC1=NN(C(=O)c2ccc([N+](=O)[O-])cc2)C(O)(c2ccccc2)C1 (centres undefined)	none
Cc1cccc(C(=O)Nc2ccc(N3CCN(C4CCCC4)C3=O)nc2)c1	none
CCN(CC)c1cc(CNC(=O)Nc2ccc(Cl)cc2)ccn1	none
COc1ccc(C(=O)Nc2nc3n(n2)C(c2ccccc2)C=C(c2ccc(Cl)cc2)N3)cc1 (centres undefined)	mHTT-CaM PPI inh 62
OCC(O)Cn1c2ccc(Br)cc2c2cc(Br)cc(Br)c21 (centres undefined)	mHTT-CaM PPI inh 98
Cc1cc(=O)n(CC(=O)Nc2ccc(Cl)cc2)c(N2CCCC2)n1	mHTT-CaM PPI inh 58
COc1ccccc1CN1CCc2nc(N3CCN(c4ncccn4)CC3)ncc2C1	mHTT-CaM PPI inh 100
COc1ccc(/C=C2\CCCC3=C2OC(N)=C(C#N)C3c2ccc(OC)c(OC)c2)cc1OC (centres undefined)	none
Cc1ccc(C(=O)NCCc2nc3ccccc3[nH]2)cc1C	none
CCOc1ccc(S(=O)(=O)N=C2C=C(Nc3ccc(OC)cc3)C(=O)c3ccccc32)cc1	mHTT-CaM PPI inh 89.0
O=C(C[C@H]1C(=O)N(CCc2ccccc2)C[C@@H]1Cc1ccccc1)Nc1ccc(Br)cc1	none
O=C(NCc1cccnc1)c1nc(-c2ccc(Cl)cc2)n2c1CCCCC2	none
COc1cc(C2C(C#N)=C(N)Oc3n[nH]c(-c4cc(OC)c(OC)c(OC)c4)c32)ccc1O (centres undefined)	none
O=c1cc(-c2ccc(O)cc2)oc2cc(O)cc(O)c12	none (no result: mHTT-CaM PPI inh)
O=[N+]([O-])c1cccc(CNc2ccc3c(c2)CCC3)c1	mHTT-CaM PPI inh 89
CCOc1ccc(NC(NC(=O)/C=C/c2ccccc2)C(Cl)(Cl)Cl)cc1 (centres undefined)	none
CC(CNC(=O)C(=O)Nc1cccc(Cl)c1Cl)c1ccccc1 (centres undefined)	none
CCN(CC)S(=O)(=O)N1CCCC(C(=O)NC2CCCc3ccccc32)C1 (centres undefined)	none
COC(=O)Nc1ccc(S(=O)(=O)N2CCCC(C(=O)Nc3ccc4c(c3)OCCO4)C2)cc1 (centres undefined)	none
OCCCn1c(-c2ccccc2)csc1=Nc1ccccc1	mHTT-CaM PPI inh 51
CCCCC(=O)Nc1c(-c2ccccc2C)nc2cc(C)ccn12	none
CC(C)CC1C(=O)N(Cc2cn(Cc3ccco3)nn2)CCS(=O)(=O)N1Cc1ccc(-c2ccncc2)cc1 (centres undefined)	none
O=C(c1ccccc1)N1CCN(c2ccc([N+](=O)[O-])cc2Cl)CC1	none
Cn1nc(C(=O)NCc2ccc(Cl)cc2)c2c1CCN(C(=O)c1cccc(F)c1)C2	none
COc1cccc(CNc2ccc3cn[nH]c3c2)c1OC	mHTT-CaM PPI inh 53.7
O=C(CSc1cn(Cc2ccc(Cl)cc2)c2ccccc12)NCc1ccco1	mHTT-CaM PPI inh 54
Cc1ccc(-c2nc(C=Nc3ccc(C)cc3Br)c(O)o2)cc1	none
